Laboratory results reported in PubChem BioAssay AID1878 (Sanford-Burnham Center for Chemical Genomics, 2009).
The whole screen tested about 1,000 compounds, of which about 200 (20%) were called active. Rule as the data show it: active = inhibition above about 55%; inactive = the rest. Not all results are given here. Measured potencies and affinities stand elsewhere.

The molecules below were run against Dual specificity protein phosphatase 3 (Homo sapiens) (UniProt P51452) (assay: VHR1 phosphatase inhibitors, biochemical (AID 1878)). Details: recombinant VHR phosphatase, fluorogenic substrate; at 13.3 µM; active compounds read high.
Dual specificity protein phosphatase 3 (Homo sapiens), sequence (P51452 whole entry, looked up): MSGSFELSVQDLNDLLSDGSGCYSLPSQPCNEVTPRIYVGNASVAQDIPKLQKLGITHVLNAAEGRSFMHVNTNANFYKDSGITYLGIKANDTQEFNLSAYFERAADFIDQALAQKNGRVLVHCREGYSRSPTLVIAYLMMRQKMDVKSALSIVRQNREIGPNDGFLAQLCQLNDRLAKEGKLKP

How did the inhibition turn out when `O=C(Cn1c(=O)c2c3c(sc2n(Cc2ccccc2)c1=O)CCCC3)NCCO` was run?
Its inhibition is -0.2% (inactive).

For `COc1cc2c(cc1OC)-c1cc(Nc3cccc(F)c3)nc(=O)n1CC2`, which inhibition is on record?
Its inhibition is 14.3% (inactive).

With `CCOCCCNC(=O)C1CC(=O)N(CCc2ccccc2)C1` (stereo not drawn) as the molecule, how does the inhibition read?
Its inhibition is 15% (inactive).

Which inhibition does the source give for `Nc1ccc(C(=O)N(CCO)CCO)cc1` here?
Its inhibition is 4.4% (inactive).

With `Cc1ccccc1C1NC(=O)c2ccccc2O1` (stereo not drawn) as the molecule, how does the inhibition read?
The inhibition was -14% (inactive).

With `CCN(CC)CCCNc1oc(-c2ccccc2[N+](=O)[O-])nc1C#N` as the molecule, how does the inhibition read?
Its inhibition is 22.5% (inactive).

How did the inhibition turn out when `Nn1c(SCC(=O)Nc2ccccc2F)nnc1C1CCCCC1` was run?
Its inhibition is 18.2% (inactive).

Which inhibition does the source give for `CC1CC(C)CN(CCCNC(=O)Cn2cccc2C(=O)c2ccccc2)C1` (stereo not drawn) here?
The inhibition was -12.8% (inactive).

How did the inhibition turn out when `O=C(Nc1nnc(SCc2c(Cl)cccc2Cl)s1)c1ccc2ncsc2c1` was run?
The inhibition was 66.9% (active).

How did the inhibition turn out when `CN(C)c1ccc(NC(=O)CSc2nnc(C3CCCCC3)n2N)cc1` was run?
Its inhibition is -7.6% (inactive).

How did the inhibition turn out when `CCOc1ccc(CCNC(=O)CS(=O)Cc2nc(-c3ccc(OC)c(OC)c3)oc2C)cc1OCC` (stereo not drawn) was run?
The inhibition was 8.4% (inactive).

With `CNS(=O)(=O)c1cn(CC(=O)NCc2ccc(N(C)C)cc2)cc1S(=O)(=O)NC` as the molecule, how does the inhibition read?
The inhibition was 5.7% (inactive).

How did the inhibition turn out when `CC(=O)NCCc1nc2cc(NC(=O)c3ccc([N+](=O)[O-])cc3)ccc2n1C` was run?
Its inhibition is -5.3% (inactive).

Which inhibition does the source give for `COc1ccc(NCCC(O)c2ccc(Cl)cc2)cc1` (stereo not drawn) here?
Its inhibition is -2% (inactive).

Which inhibition does the source give for `C=CCNC(=O)c1ccc(CN2CCC(Cc3ccccc3)CC2)cc1` here?
Its inhibition is -11.1% (inactive).

Which inhibition does the source give for `CCOc1cc(/C=N/NC(=O)c2ccc(-c3csc(Nc4ccc(C)cc4)n3)cc2)ccc1OCC(=O)O` here?
Its inhibition is 75.5% (active).

For `O=C(Nc1cccc(O)c1)C1CC(c2cccc(Br)c2)=NO1` (stereo not drawn), which inhibition is on record?
The inhibition was 6.5% (inactive).

Which inhibition does the source give for `CCOc1ccccc1NC(=O)Nc1cc(C(=O)O)ccc1C` here?
Its inhibition is -10.9% (inactive).

How did the inhibition turn out when `C[C@]1(CO)CCC[C@@]2(C)C1CC[C@@H](CO)[C@@H]2CCc1ccoc1` (stereo partly drawn) was run?
Its inhibition is -0.3% (inactive).

For `COCCN(C(=O)CCC(=O)Nc1nccs1)C(C(=O)NCCC(C)C)c1ccc(OC)cc1` (stereo not drawn), which inhibition is on record?
The inhibition was -22% (inactive).

`CSc1ncccc1C(=O)NC1CCN(Cc2ccccc2)CC1` was tested. Which inhibition did it give?
The inhibition was 2.3% (inactive).

Which inhibition does the source give for `O=C(NC1CC2CCC(C1)N2Cc1ccccc1)c1ccccc1Br` (stereo not drawn) here?
The inhibition was -2.7% (inactive).

`CCOC(=O)C1(CCOc2ccccc2)CCN(CC(O)CO)CC1` (stereo not drawn) was tested. Which inhibition did it give?
The inhibition was -7.8% (inactive).

With `CCOc1ccc(C(=O)NC2CCN(CC(=O)NCc3ccccc3)CC2)cc1` as the molecule, how does the inhibition read?
The inhibition was -7.3% (inactive).

`COc1ccc(Cn2c(-c3ccc(C)cc3)nc3c(c(=O)c4ccccc4n3C)c2=O)cc1` was tested. Which inhibition did it give?
The inhibition was 85.9% (active).

For `COc1ccc(C(=O)NCc2nnc(SCC(=O)Nc3cc(OC)ccc3OC)o2)cc1`, which inhibition is on record?
The inhibition was -6.8% (inactive).

How did the inhibition turn out when `CCCCN(CC)CCNC(=O)C1CCN(S(=O)(=O)c2cccc3nsnc23)CC1` was run?
Its inhibition is 8.4% (inactive).

`Oc1cc(Br)ccc1C=Nc1ccc(N2CCCCC2)cc1` was tested. Which inhibition did it give?
The inhibition was -10% (inactive).

With `O=C(Nc1cc(-c2nc3ncccc3o2)ccc1Cl)c1cccs1` as the molecule, how does the inhibition read?
The inhibition was -1.1% (inactive).

With `CCOC(=O)C1=C(N)Oc2ccc3ccccc3c2C1c1cccc(O)c1` (stereo not drawn) as the molecule, how does the inhibition read?
Its inhibition is -5.7% (inactive).

`CC(=O)Nc1c(-c2ccccc2)c2cc(Br)ccc2[nH]c1=O` was tested. Which inhibition did it give?
The inhibition was -0.4% (inactive).

With `CCCCN(CCCNC(=O)c1ccc(CS(=O)(=O)c2c(Cl)cccc2Cl)o1)Cc1ccccc1` as the molecule, how does the inhibition read?
Its inhibition is -4.4% (inactive).

`CCC(C)Nc1nc2ccccc2n2c(C)nnc12` (stereo not drawn) was tested. Which inhibition did it give?
Its inhibition is 26.9% (inactive).

For `O=C(N[C@@H](Cc1ccccc1)C(=O)N1CCC2(CC1)NCCc1[nH]cnc12)c1cccc(F)c1`, which inhibition is on record?
Its inhibition is 19.9% (inactive).

How did the inhibition turn out when `COCCNC(=O)c1cccc(OC2CCN(C(C)COc3ccccc3)CC2)c1` (stereo not drawn) was run?
The inhibition was -14.8% (inactive).

`O=c1[nH]c(NCCO)nnc1Cc1ccccc1` was tested. Which inhibition did it give?
Its inhibition is -18.8% (inactive).

Which inhibition does the source give for `CC(C)(C)CN1CCN(Cc2c[nH]c3ccccc23)CC1CCO` (stereo not drawn) here?
The inhibition was -9.5% (inactive).

How did the inhibition turn out when `O=C(C1CCN(S(=O)(=O)c2cccs2)CC1)N1CCc2ccccc2C1` was run?
The inhibition was -7.4% (inactive).

With `c1ccc(-c2cc(-c3ccccc3)[n+](-c3ccccc3)c(-c3ccccc3)c2)cc1` as the molecule, how does the inhibition read?
The inhibition was -14.8% (inactive).

How did the inhibition turn out when `CCN1CCN(C(=O)c2cc3ccc(OC)cc3[nH]2)CC1` was run?
The inhibition was 10.9% (inactive).

Which inhibition does the source give for `Cc1c(NC(=O)c2ccc(Cl)c(S(=O)(=O)N3CCCCC3)c2)c(=O)n(-c2ccccc2)n1C` here?
Its inhibition is -10.6% (inactive).

How did the inhibition turn out when `COc1ccc(-n2nc(C(=O)Nc3ccc(OC)c(OC)c3)c3c4ccccc4n(C)c3c2=O)cc1` was run?
Its inhibition is 94.9% (active).

With `CCN(CC)C(=O)Cn1cc(C(=O)C(=O)NCCCN2CCCCC2)c2ccccc21` as the molecule, how does the inhibition read?
The inhibition was 1.8% (inactive).

How did the inhibition turn out when `COC(=O)c1ccc(NS(=O)(=O)c2ccc3c(c2)n(C)c(=O)n3C)cc1` was run?
Its inhibition is -7.8% (inactive).

Which inhibition does the source give for `Oc1ccc(-c2nc3ccccc3nc2-c2ccccc2)cc1` here?
The inhibition was -3.2% (inactive).

Which inhibition does the source give for `O=P(Cc1ccccc1)(c1ccccc1)c1ccccc1` here?
Its inhibition is 6.2% (inactive).

Which inhibition does the source give for `CN1CCN(Cc2nc3ccccc3n2C)CC1CCO` (stereo not drawn) here?
The inhibition was -0.8% (inactive).

With `CN(C)c1ccc(C(=S)N2CCN(Cc3ccccc3)CC2)cc1` as the molecule, how does the inhibition read?
The inhibition was 56.8% (active).
